# In PubChem BioAssay AID2355 (The Scripps Research Institute Molecular Screening Center, 2010):
# The other results are listed elsewhere or left out. Values without a mark were called inactive. Calls of active or inactive are those of the source. Cut-off read from the data, not from the text of the source: active = inhibition above about 16%; inactive = the rest.
# Molecular target: Serine/threonine-protein phosphatase PP1-alpha catalytic subunit (Homo sapiens) (UniProt P62136)
# Assay: human PP1 catalytic activity blockade – biochemical, fluorescence, triplicate, counter-screen for PP5 inhibitor project (AID 2355)
# Settings: PP1 enzyme, fluorescent phosphatase substrate; at 6.7 µM; stronger effect = higher value
# Sequence of Serine/threonine-protein phosphatase PP1-alpha catalytic subunit (Homo sapiens) (P62136 whole entry, looked up): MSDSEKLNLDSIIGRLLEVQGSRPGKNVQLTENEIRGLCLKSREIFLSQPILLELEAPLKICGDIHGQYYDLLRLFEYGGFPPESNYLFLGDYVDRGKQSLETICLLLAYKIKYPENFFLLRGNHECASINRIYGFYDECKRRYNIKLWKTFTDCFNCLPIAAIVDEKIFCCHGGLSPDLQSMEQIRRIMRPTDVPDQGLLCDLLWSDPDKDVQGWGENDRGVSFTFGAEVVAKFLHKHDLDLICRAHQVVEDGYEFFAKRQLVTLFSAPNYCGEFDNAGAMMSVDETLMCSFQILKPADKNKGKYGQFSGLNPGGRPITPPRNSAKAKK
row,Compound,inhibition
1,CN(c1ccccc1)S(=O)(=O)c1ccc(NC(=O)COc2ccccc2)cc1,3.34%
2,COc1cc(/C=C2/SC(=S)N(Cc3ccccc3)C2=O)cc(OC)c1O,2.23%
3,C[C@@]12C(=O)N(c3cccc(Br)c3)C(=O)N1[C@H](c1ccc(Cl)cc1)[C@@H]1C(=O)N(C3CCCCC3)C(=O)[C@@H]12,6.16%
4,CNC(=S)NNC(=O)c1oc2nc(-c3ccccc3)cc(-c3ccco3)c2c1N,-1.11%
5,Cc1sc(NC(=O)C2C3CCC(O3)C2C(=O)O)c(C(=O)OC(C)C)c1-c1ccc(Cl)cc1 (stereo not drawn),9.97%
6,CCN1CCN(CCNC(=O)c2ccc(/C=C3/Sc4ccccc4N(Cc4cccc(C)c4)C3=O)cc2)CC1,-16%
7,N#Cc1c(N2CCCCC2)nc(N)c2c(N)nc(SCC(=O)O)cc12,3.99%
8,COCCN1C=C2C(=O)C(C)(OC(=O)C3CCCC3)C(=O)C=C2C=C1c1ccsc1 (stereo not drawn),16.6% (active)
9,O=C(O)c1n[nH]nc1-c1ccccc1,0.18%
10,CN(C)c1nc(N)nc(CSc2nnnn2-c2cccc3ccccc23)n1,-1.14%
11,Cc1nc(NC(CC(C)C)C(=O)O)c2nc(C)oc2n1 (stereo not drawn),-4.44%
12,O=c1ccc2c(-c3ccccc3S(=O)(=O)O)c3ccc(O)c(O)c3oc-2c1O,5.34%
13,O=C(C1=C[C@H](c2ccc(C(F)(F)F)cc2)C[C@H](OCc2ccc(CO)cc2)O1)N1CCN(Cc2ccccc2)CC1,3.55%
14,Cc1nnc(SCc2nc3ccccc3nc2C)s1,-2.74%
15,COc1cc(C(F)(F)F)c(C(=O)N(C)c2ccc(Cl)cc2)cn1,0.28%
16,O=[N+]([O-])c1cccc2ncccc12,-2.99%
17,COc1ccc(OC)c(C(=O)c2ccc(C(=O)O)cc2)c1,-5.81%
18,CCOC(=O)Nc1ccc2c(c1)N(C(=O)CN1CCN3CCCC3C1)c1ccccc1CC2 (stereo not drawn),-7%
